Measurements published in the supplement of paper PMC4206461.

Test system: Pseudomonas aeruginosa PA14 wild type
Experiment: respiration area under curve with compound as sole nitrogen source, 24 h (OmniLog AUC (arbitrary units)); higher = more respiration / better utilisation as nitrogen source
Method: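 Biolog Phenotype MicroArray plates PM6-PM8: each di/tripeptide is the sole nitrogen source (IF-0 medium with succinate/ferric citrate and dye mix A). Tetrazolium reduction was read in the OmniLog every 15 min for 24 h at 37°C and summarised as area under the respiration curve (arbitrary units). The paper counts values below 2000 as no respiration and above 8000 as solid respiration. Replicate datasets are averaged.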

Row | SMILES | respiration area under curve
1 | CC(C)C[C@@H](NC(=O)CNC(=O)CN)C(=O)O (plate: PM8) | 5880 (active)
2 | CC(C)C[C@H](NC(=O)CNC(=O)CN)C(=O)O (plate: PM8) | 10400 (active)
